According to the supplement of paper PMC10515830:
Structures can show the parent of a compound that is named as a salt.

Legend:
Details in all cases: 10 µM; exposure time 6 h
[1] = test system: Danio rerio larvae (5 dpf); assay: difference in excitability vs DMSO (percentage points); higher = more excitable than DMSO
How it was run: (§1)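 Wild-type 5 dpf zebrafish larvae in 96-well plates were given 100 µL egg water containing library compound at 10 µM final for 6 h. After 3 h of exposure, plates at 28.5 ℃ were photographed every 6 s during a 3-h programme of moving lines and 100 ms, 400Hz tones. Z-LaP Tracker (a DeepLabCut model) quantified each behaviour, averaged over 48 larvae per compound. Values are the compound mean minus the DMSO-vehicle control, in percentage points.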

[2] = test system: Danio rerio larvae (5 dpf); assay: difference in startle response vs DMSO (percentage points); higher = stronger startle than DMSO
How it was run: as §1

[3] = test system: Danio rerio larvae (5 dpf); assay: difference in activity during first hour vs DMSO (percentage points); higher = more activity than DMSO
How it was run: as §1

[4] = test system: Danio rerio larvae (5 dpf); assay: difference in habituation to acoustic stimuli vs DMSO (percentage points); higher = more habituation than DMSO
How it was run: as §1

[5] = test system: Danio rerio larvae (5 dpf); assay: difference in combined optomotor response to red, green and blue moving lines vs DMSO (percentage points); higher = stronger optomotor response than DMSO
How it was run: as §1

SMILES | difference in excitability [1] | difference in startle response [2] | difference in activity during first hour [3] | difference in habituation to acoustic stimuli [4] | difference [5]
CC(c1cc2ccccc2s1)N(O)C(N)=O (stereo not given) [Zileuton] | 3.87 | -0.493 | -3.58 | -0.832 | 6
Cc1cn([C@H]2C[C@H](N=[N+]=[N-])[C@@H](CO)O2)c(=O)[nH]c1=O [Zidovudine] | 4.38 | -2.12 | 0.0973 | 1.67 | 6.8
Cc1ncc([N+](=O)[O-])n1CCO [Metronidazole] | 5.42 | 1.25 | -3.64 | -2.4 | 7.32
CCOC(=O)[C@H](CCc1ccccc1)N[C@@H](C)C(=O)N1CCC[C@H]1C(=O)O [Enalapril (maleate)] | 0.733 | 3.17 | -0.995 | -3.38 | 7.06
COC(=O)C1=C(C)NC(C)=C(C(=O)OC)C1c1ccccc1[N+](=O)[O-] [Nifedipine] | 8.58 | -1.47 | -4.95 | 0.749 | 12.1
Cc1ccc(C(=O)Nc2ccc(CN3CCN(C)CC3)c(C(F)(F)F)c2)cc1C#Cc1cnc2cccnn12 [Ponatinib] | 7.08 | -6.04 | -11 | -7.62 | -12.5
CO[C@H]1C[C@@H]2CC[C@@H](C)[C@@](O)(O2)C(=O)C(=O)N2CCCC[C@H]2C(=O)O[C@H]([C@H](C)C[C@@H]2CC[C@@H](OCCO)[C@H](OC)C2)CC(=O)[C@H](C)/C=C(\C)[C@@H](O)[C@@H](OC)C(=O)[C@H](C)C[C@H](C)/C=C/C=C/C=C/1C [Everolimus] | 1.38 | 1.06 | 1.4 | -3.73 | 5.32
Cn1cnc([N+](=O)[O-])c1Sc1ncnc2[nH]cnc12 [Azathioprine] | -3.13 | 3.25 | -3.18 | 4.62 | 1.19
COc1cccc2c1C(=O)c1c(O)c3c(c(O)c1C2=O)C[C@@](O)(C(C)=O)C[C@@H]3O[C@H]1C[C@H](N)[C@H](O)[C@H](C)O1 [Daunorubicin (hydrochloride)] | 19.8 | 4.36 | -3.27 | 5.5 | -1.09
Cc1ccc(Sc2ccccc2N2CCNCC2)c(C)c1 [Vortioxetine (hydrobromide)] | -0.102 | 7.18 | -8.07 | -14.1 | -11.4
CC[C@H]1OC(=O)[C@H](C)[C@@H](O[C@H]2C[C@@](C)(OC)[C@@H](O)[C@H](C)O2)[C@H](C)[C@@H](O[C@@H]2O[C@H](C)C[C@H](N(C)C)[C@H]2O)[C@](C)(O)C[C@@H](C)C(=O)[C@H](C)[C@@H](O)[C@]1(C)O [Erythromycin] | 4.99 | -6.73 | 13.1 | -0.584 | 9.53
O=c1[nH]c(=O)n([C@H]2C[C@H](O)[C@@H](CO)O2)cc1F [Floxuridine] | 5.02 | -2.11 | 5.28 | -3.55 | 1.72
Cc1cccc(C)c1OCC(=O)N[C@@H](Cc1ccccc1)[C@@H](O)C[C@H](Cc1ccccc1)NC(=O)[C@H](C(C)C)N1CCCNC1=O [Lopinavir] | 10.5 | -2.95 | -0.504 | -4.82 | -0.255
CS(=O)(=O)c1cccc(C[C@H](NC(=O)c2c(Cl)cc3c(c2Cl)CCN(C(=O)c2ccc4ccoc4c2)C3)C(=O)O)c1 [Lifitegrast] | 5.68 | 2.04 | 16.5 | 0.0295 | 7.02
Nc1nc(Cl)nc2c1ncn2[C@H]1C[C@H](O)[C@@H](CO)O1 [Cladribine] | -6.72 | -0.563 | -3.5 | -0.582 | 8.45
C[C@@H]1C/C=C/C=C/C=C/C=C/[C@H](O[C@@H]2O[C@H](C)[C@@H](O)[C@H](N)[C@@H]2O)C[C@@H]2O[C@](O)(C[C@@H](O)C[C@H]3O[C@@H]3/C=C/C(=O)O1)C[C@H](O)[C@H]2C(=O)O [Natamycin] | 2.79 | -1.51 | 0.445 | 3.82 | 3.97
COc1cc2nc(N3CCN(C(=O)C4COc5ccccc5O4)CC3)nc(N)c2cc1OC (stereo not given) [Doxazosin (mesylate)] | 25 | 8.69 | 7.65 | -8.22 | -5.73
CC(C)C(=O)Nc1ccc([N+](=O)[O-])c(C(F)(F)F)c1 [Flutamide] | 2.83 | -7 | -6.35 | -14.3 | -13.7
COCCCOc1cc(C[C@@H](C[C@H](N)[C@@H](O)C[C@H](C(=O)NCC(C)(C)C(N)=O)C(C)C)C(C)C)ccc1OC [Aliskiren (hemifumarate)] | 16.6 | -3.2 | 10.2 | 0.61 | 3.27
C[C@@H]1O[C@@H]1P(=O)(O)O [Fosfomycin Trometamol] | 3.54 | -4.33 | -4.99 | -4.72 | -4.51
CO/N=C(\C(=O)N[C@@H]1C(=O)N2C(C(=O)O)=C(COC(N)=O)CS[C@H]12)c1ccco1 [Cefuroxime (sodium salt)] | 21.1 | 5.54 | -6.92 | 2.43 | 10.9
CNCCC=C1c2ccccc2CCc2ccccc21 [Nortriptyline (hydrochloride)] | 3.17 | 4.3 | -17.9 | -3.34 | -2.39
CC(=O)OCC(=O)[C@@]12OC3(CCCC3)O[C@@H]1C[C@H]1[C@@H]3CCC4=CC(=O)C=C[C@]4(C)[C@@]3(F)[C@@H](O)C[C@@]12C [Amcinonide] | 8.43 | 5.38 | -7.56 | -0.863 | 4.08
C#C[C@]1(O)CC[C@H]2[C@@H]3CCc4cc(OC)ccc4[C@H]3CC[C@@]21C [Mestranol] | 23 | -9.55 | -22.7 | 1.6 | -16.5

SMILES | difference in excitability [1] | difference in startle response [2] | difference in activity during first hour [3] | difference in habituation to acoustic stimuli [4] | difference [5]
NCCS [Cysteamine (hydrochloride)] | 4.79 | 3.78 | 3.89 | 0.254 | 14.5
Clc1ccc(C(c2ccccc2Cl)C(Cl)Cl)cc1 (stereo not given) [Mitotane] | 5.19 | -9.33 | 60.8 | -11.8 | -15.4
CO[C@H]1/C=C/O[C@@]2(C)Oc3c(C)c(O)c4c(O)c(c(/C=N/N5CCN(C)CC5)c(O)c4c3C2=O)NC(=O)/C(C)=C\C=C\[C@H](C)[C@H](O)[C@@H](C)[C@@H](O)[C@@H](C)[C@H](OC(C)=O)[C@@H]1C [Rifampicin] | 2.43 | 2.9 | 8.79 | -1.68 | -3.29
CCc1cc(C(N)=S)ccn1 [Ethionamide] | -2.77 | -1 | -3.96 | 0.506 | 2.57
NC(=O)c1cn(Cc2c(F)cccc2F)nn1 [Rufinamide] | 3.01 | 4.27 | 8.13 | 0.975 | 7.5
CC(CCc1ccc(O)cc1)NCCc1ccc(O)c(O)c1 (stereo not given) [Dobutamine (hydrochloride)] | 10.9 | 6.81 | -2.65 | 12 | 13.9
CN1CCN2c3ncccc3Cc3ccccc3C2C1 (stereo not given) [Mirtazapine] | -3.43 | 3.21 | 17.5 | -1.46 | -7.5
COc1c(N2CCNC(C)C2)c(F)cc2c(=O)c(C(=O)O)cn(C3CC3)c12 (stereo not given) [Gatifloxacin] | 15 | -3.53 | -1.17 | 2.86 | 2.83
CNS(=O)(=O)Cc1ccc2[nH]cc(CCN(C)C)c2c1 [Sumatriptan (succinate)] | 7.61 | 3.38 | -12.9 | 5.35 | -4.54
N=C(N)c1ccc(OCCCCCOc2ccc(C(=N)N)cc2)cc1 [Pentamidine] | 17 | 5.88 | -2.12 | 0.725 | 5.19
CON(C)Cc1ccc(O)c2c1C[C@H]1C[C@H]3[C@H](N(C)C)C(=O)C(C(N)=O)=C(O)[C@@]3(O)C(=O)C1=C2O | -1.28 | -2.07 | 7.53 | 4.95 | 0.0321
COc1cc2nccc(Oc3ccc(NC(=O)NC4CC4)c(Cl)c3)c2cc1C(N)=O [Lenvatinib] | 13.6 | 6.75 | -8.05 | 1.57 | 10.3
C[C@H](CCC(=O)O)[C@H]1CC[C@H]2[C@@H]3[C@H](O)C[C@@H]4C[C@H](O)CC[C@]4(C)[C@H]3C[C@H](O)[C@]12C [Cholic Acid] | -2.04 | 2.75 | 8.68 | 3.98 | -1.08
CC(=O)Nc1ccc(O)cc1 [Acetaminophen] | -1.23 | -0.558 | -0.87 | -5.65 | -2.34
COc1ccc(NC(=O)c2ccc(C(=N)N(C)C)cc2)c(C(=O)Nc2ccc(Cl)cn2)c1 [Betrixaban] | 11.6 | 2.94 | 2.19 | 5.98 | 7.59
C[C@]12C=CC(=O)C=C1CC[C@@H]1[C@@H]2[C@@H](O)C[C@@]2(C)[C@H]1CC[C@]2(O)C(=O)CO [Prednisolone] | 1.41 | 3.42 | 13.7 | 0.15 | 7.45
O=NN(CCCl)C(=O)NCCCl [Carmustine] | -3.21 | 2.25 | 1.68 | 0.0979 | 11.5
O=C(O)CCCN1CCC(O[C@@H](c2ccc(Cl)cc2)c2ccccn2)CC1 [Bepotastine (besylate)] | 13.3 | 3.74 | 0.00178 | 0.195 | 1.29
CCCCCCOC(=O)CCC(=O)CN [Hexaminolevulinate (hydrochloride)] | 5.6 | 3.54 | 2.02 | 7.86 | 2.47
COc1cccc2c1C(=O)c1c(O)c3c(c(O)c1C2=O)C[C@@](O)(C(=O)CO)C[C@@H]3O[C@H]1C[C@H](N)[C@@H](O)[C@H](C)O1 [Epirubicin (hydrochloride)] | 9.14 | 0.312 | -7.5 | 5.65 | 1.76
CC1=NN(c2ccccc2)C(=O)C1 | 2.26 | -0.112 | -1.37 | -1.34 | 4.56
Cn1c(=O)c2c(ncn2C)n(C)c1=O [Caffeine] | 5.33 | 2.45 | 2.64 | 7.15 | 4.07
C[C@H]1[C@H](NC(=O)/C(=N\OC(C)(C)C(=O)O)c2csc(N)n2)C(=O)N1S(=O)(=O)O [Aztreonam] | -7.88 | 8.41 | 8.84 | 5.95 | -0.4
CN(C)CCCN1c2ccccc2Sc2ccc(Cl)cc21 [Chlorpromazine (hydrochloride)] | 12.6 | -0.58 | 13.4 | -8.52 | 6.64
